# Results from the supplement of paper PMC7411054.
# Where a name gives a salt, the structure may show the parent alone.
# Tests used:
# Conditions in all cases: treatment time: 24 h
# A549-ACTB-RAB5A [1] = test: lowest phenotypically active concentration; higher = less potent
# Method in brief: (§1)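 Fifteen reporter lines derived from A549, HepG2 and WPMY1 cells by gene editing, carrying BFP for segmentation plus GFP and RFP/FusionRed markers, were exposed to 0.3, 1, 3 or 9 µM for 24 h in four wells each and imaged live. Live-cell features from each well were normalised to solvent control wells. A well set counted as deviating when ≥3 of 4 wells lay beyond the 95th percentile of control Euclidean distances, and as reproducible when the median replicate Pearson correlation exceeded the 95th percentile of non-replicates. Phenotypic activity was assigned only when both criteria were met.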
# A549-GM130-SQSTM1 [2] = test: as above
# Method in brief: as §1
# A549-TUBA1B-RELA [3] = test: as above
# Method in brief: as §1
# WPMY1-CANX-COX4 [4] = test: as above
# Method in brief: as §1
# A549-ACTB-RAB5A [5] = test: phenotypically active (imaging signature differs from DMSO and reproducible) at any of 0.3-9 uM (binary (1 = active, 0 = inactive)); higher = active
# Method in brief: as §1
# A549-CANX-COX4 = test: as above
# Method in brief: as §1
# A549-GM130-SQSTM1 [6] = test: as above
# Method in brief: as §1
# A549-TP53BP1-CLTA = test: as above
# Method in brief: as §1
# A549-TUBA1B-RELA [7] = test: as above
# Method in brief: as §1
# HepG2-ACTB-RAB5A [8] = test: as above
# Method in brief: as §1
# HepG2-CANX-COX4 = test: as above
# Method in brief: as §1
# HepG2-GM130-SQSTM1 = test: as above
# Method in brief: as §1
# HepG2-TP53BP1-CLTA = test: as above
# Method in brief: as §1
# HepG2-TUBA1B-RELA = test: as above
# Method in brief: as §1
# WPMY1-ACTB-RAB5A = test: as above
# Method in brief: as §1
# WPMY1-CANX-COX4 [9] = test: as above
# Method in brief: as §1
# WPMY1-GM130-SQSTM1 = test: as above
# Method in brief: as §1
# WPMY1-TP53BP1-CLTA = test: as above
# Method in brief: as §1
# WPMY1-TUBA1B-RELA = test: as above
# Method in brief: as §1
# HepG2-ACTB-RAB5A [10] = test: lowest phenotypically active concentration; higher = less potent
# Method in brief: as §1
Structure (SMILES),lowest phenotypically active concentration (A549-ACTB-RAB5A [1]) [µM],lowest phenotypically active concentration (A549-GM130-SQSTM1 [2]) [µM],lowest phenotypically active concentration (A549-TUBA1B-RELA [3]) [µM],lowest phenotypically active concentration (WPMY1-CANX-COX4 [4]) [µM],phenotypically active (A549-ACTB-RAB5A [5]),phenotypically active (A549-CANX-COX4),phenotypically active (A549-GM130-SQSTM1 [6]),phenotypically active (A549-TP53BP1-CLTA),phenotypically active (A549-TUBA1B-RELA [7]),phenotypically active (HepG2-ACTB-RAB5A [8]),phenotypically active (HepG2-CANX-COX4),phenotypically active (HepG2-GM130-SQSTM1),phenotypically active (HepG2-TP53BP1-CLTA),phenotypically active (HepG2-TUBA1B-RELA),phenotypically active (WPMY1-ACTB-RAB5A),phenotypically active (WPMY1-CANX-COX4 [9]),phenotypically active (WPMY1-GM130-SQSTM1),phenotypically active (WPMY1-TP53BP1-CLTA),phenotypically active (WPMY1-TUBA1B-RELA),lowest phenotypically active concentration (HepG2-ACTB-RAB5A [10]) [µM]
CCn1c(=O)n([C@H]2CCCN(c3nccc(-c4cc5ccccc5o4)n3)C2)c2ccccc21,3,3,9,3,1 (active),1 (active),1 (active),1 (active),1 (active),0 (inactive),0 (inactive),0 (inactive),0 (inactive),0 (inactive),0 (inactive),1 (active),0 (inactive),0 (inactive),0 (inactive),–
CN(C)CC(=O)Nc1ccc2[nH]c(=O)c3ccccc3c2c1 [PJ 34 hydrochloride],9,9,9,3,1 (active),1 (active),1 (active),0 (inactive),1 (active),1 (active),1 (active),1 (active),1 (active),1 (active),1 (active),1 (active),1 (active),0 (inactive),1 (active),9
N#C/C(=C/c1ccc(O)c(O)c1)C(=O)NCCCCc1ccccc1,9,9,9,9,1 (active),1 (active),1 (active),0 (inactive),1 (active),1 (active),1 (active),1 (active),1 (active),0 (inactive),1 (active),1 (active),1 (active),1 (active),1 (active),9
CN(C)c1ccc(/C=C2\C(=O)Nc3ccccc32)cc1,9,3,9,3,1 (active),1 (active),1 (active),1 (active),1 (active),0 (inactive),0 (inactive),1 (active),1 (active),1 (active),1 (active),1 (active),1 (active),1 (active),0 (inactive),–
C=C1C(=O)O[C@@H]2[C@H]3O[C@]3(C)CCC=C(C)CC[C@@H]12 [Parthenolide],9,9,9,9,1 (active),1 (active),1 (active),0 (inactive),1 (active),1 (active),1 (active),1 (active),0 (inactive),0 (inactive),1 (active),1 (active),1 (active),0 (inactive),1 (active),9
CCCCc1oc2ccc(NS(C)(=O)=O)cc2c1C(=O)c1ccc(OCCCN(CCCC)CCCC)cc1 [dronedarone],3,3,3,9,1 (active),1 (active),1 (active),0 (inactive),1 (active),1 (active),0 (inactive),1 (active),1 (active),1 (active),1 (active),1 (active),0 (inactive),1 (active),1 (active),9
CN1CCc2cccc3c2[C@H]1Cc1ccc(O)c(O)c1-3 [r(-)-apomorphine],9,9,9,9,1 (active),1 (active),1 (active),1 (active),1 (active),0 (inactive),0 (inactive),0 (inactive),0 (inactive),0 (inactive),1 (active),1 (active),1 (active),0 (inactive),1 (active),–
Nc1nccc(-c2ccc3noc(-c4ccc(Cl)cc4)c3c2)n1 [PIM-1 Inhibitor 2],3,3,–,9,1 (active),1 (active),1 (active),1 (active),0 (inactive),0 (inactive),0 (inactive),0 (inactive),1 (active),0 (inactive),1 (active),1 (active),1 (active),1 (active),1 (active),–
Cc1nnc(-c2ccc3occ(-c4ccc(S(C)=O)cc4)c3c2)o1 (stereo unspecified),9,9,–,9,1 (active),1 (active),1 (active),1 (active),0 (inactive),1 (active),1 (active),1 (active),0 (inactive),1 (active),1 (active),1 (active),1 (active),1 (active),0 (inactive),9
CCc1cncnc1N1CCN(Cc2nc3cc(C(F)(F)F)ccc3[nH]2)CC1,3,9,–,–,1 (active),1 (active),1 (active),0 (inactive),0 (inactive),1 (active),1 (active),1 (active),1 (active),1 (active),0 (inactive),0 (inactive),0 (inactive),0 (inactive),1 (active),9
CC1(C)O[C@@H]2C[C@H]3[C@@H]4C[C@H](F)C5=CC(=O)C=C[C@]5(C)[C@@]4(F)[C@@H](O)C[C@]3(C)[C@]2(C(=O)CO)O1 [fluocinolone acetonide],≤ 0.3,≤ 0.3,≤ 0.3,–,1 (active),1 (active),1 (active),1 (active),1 (active),0 (inactive),0 (inactive),0 (inactive),0 (inactive),0 (inactive),1 (active),0 (inactive),0 (inactive),0 (inactive),0 (inactive),–
COc1ccc(-c2cc(=O)c3c(O)cc(O)cc3o2)cc1O [Diosmetin],9,9,9,9,1 (active),1 (active),1 (active),0 (inactive),1 (active),0 (inactive),0 (inactive),0 (inactive),0 (inactive),1 (active),0 (inactive),1 (active),0 (inactive),1 (active),1 (active),–
CC(C)C(=O)SCCCCCCC(=O)Nc1nc(-c2ccccc2)cs1,1,–,9,1,1 (active),1 (active),0 (inactive),0 (inactive),1 (active),0 (inactive),1 (active),0 (inactive),0 (inactive),0 (inactive),1 (active),1 (active),1 (active),1 (active),1 (active),–
CC(C)(C)c1cc(C(=O)/C=C/c2ccc(C(=O)O)cc2)cc(C(C)(C)C)c1,≤ 0.3,1,1,≤ 0.3,1 (active),1 (active),1 (active),0 (inactive),1 (active),1 (active),1 (active),1 (active),1 (active),0 (inactive),1 (active),1 (active),1 (active),1 (active),1 (active),≤ 0.3
CC/C(=C(/c1ccccc1)c1ccc(OCCN(C)C)cc1)c1ccccc1 [tamoxifen],3,3,3,9,1 (active),1 (active),1 (active),0 (inactive),1 (active),1 (active),0 (inactive),1 (active),1 (active),1 (active),1 (active),1 (active),1 (active),1 (active),1 (active),9
c1cc(-c2cc(C3CCNCC3)[nH]n2)ccn1,9,3,9,9,1 (active),1 (active),1 (active),0 (inactive),1 (active),0 (inactive),1 (active),0 (inactive),0 (inactive),0 (inactive),1 (active),1 (active),0 (inactive),0 (inactive),0 (inactive),–
Cc1cccc(C)c1OCC(=O)N[C@@H](Cc1ccccc1)[C@@H](O)C[C@H](Cc1ccccc1)NC(=O)[C@H](C(C)C)N1CCCNC1=O [lopinavir],9,–,–,9,1 (active),1 (active),0 (inactive),0 (inactive),0 (inactive),1 (active),0 (inactive),0 (inactive),0 (inactive),1 (active),0 (inactive),1 (active),0 (inactive),0 (inactive),0 (inactive),9
C/C(=N/NC(=N)N)c1ccc(NC(=O)Nc2ccc(/C(C)=N/NC(=N)N)cc2)cc1,3,9,3,3,1 (active),1 (active),1 (active),0 (inactive),1 (active),1 (active),1 (active),1 (active),1 (active),1 (active),1 (active),1 (active),1 (active),0 (inactive),0 (inactive),3
C[C@@H]1C[C@H]2[C@@H]3CCC4=CC(=O)C=C[C@]4(C)[C@@]3(Cl)[C@@H](O)C[C@]2(C)[C@@]1(OC(=O)c1ccco1)C(=O)CCl [mometasone furoate],≤ 0.3,≤ 0.3,≤ 0.3,–,1 (active),1 (active),1 (active),1 (active),1 (active),0 (inactive),0 (inactive),0 (inactive),0 (inactive),0 (inactive),0 (inactive),0 (inactive),1 (active),0 (inactive),0 (inactive),–
O=C(O)Cc1cccc(OCCCN(Cc2cccc(C(F)(F)F)c2Cl)CC(c2ccccc2)c2ccccc2)c1 [GW 3965 hydrochloride],9,–,–,–,1 (active),1 (active),0 (inactive),0 (inactive),0 (inactive),0 (inactive),1 (active),0 (inactive),0 (inactive),1 (active),0 (inactive),0 (inactive),0 (inactive),0 (inactive),0 (inactive),–
CCCCOc1cc(C(=O)NCCN(CC)CC)c2ccccc2n1 [cinchocaine],3,9,9,–,1 (active),0 (inactive),1 (active),1 (active),1 (active),0 (inactive),0 (inactive),0 (inactive),1 (active),0 (inactive),1 (active),0 (inactive),0 (inactive),0 (inactive),0 (inactive),–
C[C@]1(O)C[C@@H](c2nc(-c3ccc4ccc(-c5ccccc5)nc4c3)c3c(N)nccn32)C1 [linsitinib],1,≤ 0.3,3,9,1 (active),0 (inactive),1 (active),1 (active),1 (active),1 (active),1 (active),1 (active),1 (active),1 (active),1 (active),1 (active),1 (active),1 (active),0 (inactive),9
